Laboratory results: PubChem BioAssay (NCATS)
“And” between values parts separate entries of the source, which are not always exact repeats. Equal entries are not always repeated. Inconclusive results are not listed. Entries that show only a call come without a potency. The source made the active and inactive calls. Unless noted, calls come from the whole dose curve.

Assays:
[1] = biological target: Bile acid receptor (Homo sapiens) (UniProt Q96RI1); assay: qHTS assay for small molecule agonists of farnesoid X receptor signaling (AID 588527); settings: HEK293T FXR-UAS-bla, beta-lactamase ratio, 16 h; stronger effect = higher value
Chain of Bile acid receptor (Homo sapiens) (Q96RI1 whole entry, looked up): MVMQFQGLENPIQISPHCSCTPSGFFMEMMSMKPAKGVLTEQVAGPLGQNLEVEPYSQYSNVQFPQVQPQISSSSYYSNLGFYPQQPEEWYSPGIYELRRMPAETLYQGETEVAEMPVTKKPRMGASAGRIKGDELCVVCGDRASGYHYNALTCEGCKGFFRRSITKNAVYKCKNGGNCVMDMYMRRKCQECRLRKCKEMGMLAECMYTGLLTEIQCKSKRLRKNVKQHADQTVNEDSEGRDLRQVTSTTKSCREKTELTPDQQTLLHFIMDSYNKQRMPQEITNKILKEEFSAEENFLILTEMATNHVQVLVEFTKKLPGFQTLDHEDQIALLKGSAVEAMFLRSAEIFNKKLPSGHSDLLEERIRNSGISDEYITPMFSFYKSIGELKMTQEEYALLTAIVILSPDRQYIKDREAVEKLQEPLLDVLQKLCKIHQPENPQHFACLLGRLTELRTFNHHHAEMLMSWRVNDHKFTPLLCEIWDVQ
Summary of the method: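 FXR-UAS-bla HEK293T, 10% dialyzed FBS; cpds up to 92 uM titration, 16 h 37 C; CCF4 dye 2 h RT; fluorescence. Normalized to chenodeoxycholic acid 100 uM (100%) and DMSO (0%); Hill fit gives EC50, efficacy.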

[2] = biological target: Peroxisome proliferator-activated receptor delta (Homo sapiens) (UniProt Q03181); assay: qHTS assay for small molecule agonists of peroxisome proliferator-activated receptor delta signaling (AID 588534)
Chain of Peroxisome proliferator-activated receptor delta (Homo sapiens) (Q03181 whole entry, looked up): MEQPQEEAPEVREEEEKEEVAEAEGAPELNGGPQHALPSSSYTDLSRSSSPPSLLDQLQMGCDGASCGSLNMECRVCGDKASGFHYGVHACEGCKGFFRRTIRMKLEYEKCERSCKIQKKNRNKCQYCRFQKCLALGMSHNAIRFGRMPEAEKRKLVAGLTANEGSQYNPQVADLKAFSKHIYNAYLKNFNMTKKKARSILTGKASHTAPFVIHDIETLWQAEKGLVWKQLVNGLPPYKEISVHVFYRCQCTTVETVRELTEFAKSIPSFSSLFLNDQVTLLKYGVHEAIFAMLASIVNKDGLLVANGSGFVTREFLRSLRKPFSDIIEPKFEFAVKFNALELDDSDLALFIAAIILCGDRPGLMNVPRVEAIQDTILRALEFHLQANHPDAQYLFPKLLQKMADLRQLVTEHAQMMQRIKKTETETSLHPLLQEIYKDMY
Summary of the method: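 EC50 and efficacy values derive from Hill fits of a concentration series in a beta-lactamase reporter cell assay. Exposure is 18 hrs at 37 C, with CCF4 fluorescence as the readout.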

[3] = Primary qHTS for Huh7 cytotoxicity: counterscreen for inhibitors of MERS-S pseudotyped particle cell entry (AID 1479147); settings: outcome: dose series up to 57.1 µM unless noted
[4] = Primary qHTS for inhibitors of MERS-S pseudo-typed particle cell entry (AID 1479149); settings: outcome: dose series up to 57.1 µM unless noted; note: nearly all actives have a fitted effect of over 60% in size
[5] = Primary qHTS for Vero E6 cytotoxicity: counterscreen for inhibitors of SARS-S pseudo-typed particle cell entry (AID 1479150); settings: outcome: dose series up to 57.1 µM unless noted; note: potency is the fitted concentration of half-maximal effect
[6] = Cytotoxicity counterscreen for inhibitors of SARS-CoV-2 cell entry (AID 1645845); settings: outcome: dose series up to 57.1 µM unless noted; note: nearly all actives have a fitted effect of over 50% in size
Summary of the method: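 After a 15 min room-temperature ATPLite 1step step, luminescence reflected ATP remaining in HEK293-ACE2 cells exposed to compound for 1 h plus 48 h at 37 C, with percent activity set by cell and no-cell controls.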

[7] = Primary qHTS to identify inhibitors of SARS-CoV-2 cell entry (AID 1645846); settings: SARS-CoV-2 pseudovirus cell entry assay, luminescence; activity change, negative = inhibition: at 57.1 µM (top of the series) unless noted; note: nearly all actives have a fitted effect of over 45% in size; note: potency is the fitted concentration of half-maximal effect
Summary of the method: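 Inhibition of spike-mediated entry was scored in human ACE2-transfected Expi293F cells. Particles were MLV-pseudotyped with Wuhan-Hu-1 S carrying a 19-aa C-terminal deletion; signal was luciferase after two days, scaled between spike PP and fusion-protein-free PP.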

[8] = S16 Schwann cell PMP22 intronic element firefly luciferase assay (AID 624032; active = well fitted curve in the direction sought with a large enough effect; an effect the other way counts as inactive or inconclusive; note: potency is the fitted concentration of half-maximal effect; nearly all actives have a fitted effect of over 30% in size)
Summary of the method: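 Rat S16 Schwann cells stably carrying a PMP22 intronic element-driven Fluc reporter were seeded overnight, then exposed to compounds for 24 h at 37 °C. Luminescence was normalized to PTC124 (positive control) and DMSO (0% activity).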

[9] = S16 Schwann cell PMP22 intronic element beta-lactamase assay (AID 624044); settings: S16 rat Schwann cells, PMP22 element beta-lactamase FRET, 24 h; ratio activity, negative = inhibition: at 38.3 µM (top of the series) unless noted; note: potency is the fitted concentration of half-maximal effect; nearly all actives have a fitted effect of over 15% in size
Summary of the method: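 Beta-lactamase reporter under a PMP22 intronic regulatory element in stable S16 rat Schwann cells; 24 h compound exposure. 460 nm blue signal normalized between DMSO (0%) and potassium clavulanate, with 535 nm FRET tracking viability; curves classed by r2 and response.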

[10] = biological target: Glutathione peroxidase 1 (Homo sapiens) (UniProt P07203); assay: Primary qHTS Assay for Inhibitors of Recombinant Selenoprotein Glutathione Peroxidase 1 (GPX1) (AID 1845191; active = well fitted curve in the direction sought with a large enough effect; an effect the other way counts as inactive or inconclusive; note: nearly all actives have a fitted effect of over 65% in size)
Chain of Glutathione peroxidase 1 (Homo sapiens) (P07203 whole entry, looked up): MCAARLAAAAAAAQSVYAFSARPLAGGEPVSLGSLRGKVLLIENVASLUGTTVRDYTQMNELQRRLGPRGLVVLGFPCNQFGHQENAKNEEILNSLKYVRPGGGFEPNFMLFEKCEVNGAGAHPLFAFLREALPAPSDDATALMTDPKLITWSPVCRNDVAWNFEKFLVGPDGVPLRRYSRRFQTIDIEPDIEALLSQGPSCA
Summary of the method: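 GPX1 10 nM, GR 100 nM, GSH 1 mM, NADPH 0.5 mM, CHP 0.5 mM (final). 30-min cpd preincubation, RT. Ex340/Em450 read t=0, t=15 min.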

[11] = biological target: Phospholipid hydroperoxide glutathione peroxidase GPX4 (Homo sapiens) (UniProt P36969); assay: Primary qHTS Assay for Inhibitors of Recombinant Selenoprotein Glutathione Peroxidase 4 (GPX4) (AID 1845192; active = well fitted curve in the direction sought with a large enough effect; an effect the other way counts as inactive or inconclusive; note: nearly all actives have a fitted effect of over 65% in size)
Chain of Phospholipid hydroperoxide glutathione peroxidase GPX4 (Homo sapiens) (P36969 whole entry, looked up): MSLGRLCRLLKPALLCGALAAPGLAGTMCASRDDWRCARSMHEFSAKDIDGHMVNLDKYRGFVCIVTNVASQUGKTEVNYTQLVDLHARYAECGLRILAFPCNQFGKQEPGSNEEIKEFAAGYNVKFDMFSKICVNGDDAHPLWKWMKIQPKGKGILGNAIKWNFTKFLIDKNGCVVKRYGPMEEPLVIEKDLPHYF
Summary of the method: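 qHTS, GR-coupled: GPX4 200 nM + cpd 30 min RT → GSH 1 mM, NADPH 0.5 mM, GR 100 nM → CHP 0.5 mM start; fluor 340/450 at t0 and t15 min; no-enzyme wells as control.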

[12] = biological target: Cytochrome P450 2C9 (Homo sapiens) (UniProt P11712); assay: qHTS Assay for Inhibitors and Substrates of Cytochrome P450 2C9 (AID 883; active = well fitted curve in the direction sought with a large enough effect; an effect the other way counts as inactive or inconclusive; note: nearly all actives have a fitted effect of over 60% in size)
Chain of Cytochrome P450 2C9 (Homo sapiens) (P11712 whole entry, looked up): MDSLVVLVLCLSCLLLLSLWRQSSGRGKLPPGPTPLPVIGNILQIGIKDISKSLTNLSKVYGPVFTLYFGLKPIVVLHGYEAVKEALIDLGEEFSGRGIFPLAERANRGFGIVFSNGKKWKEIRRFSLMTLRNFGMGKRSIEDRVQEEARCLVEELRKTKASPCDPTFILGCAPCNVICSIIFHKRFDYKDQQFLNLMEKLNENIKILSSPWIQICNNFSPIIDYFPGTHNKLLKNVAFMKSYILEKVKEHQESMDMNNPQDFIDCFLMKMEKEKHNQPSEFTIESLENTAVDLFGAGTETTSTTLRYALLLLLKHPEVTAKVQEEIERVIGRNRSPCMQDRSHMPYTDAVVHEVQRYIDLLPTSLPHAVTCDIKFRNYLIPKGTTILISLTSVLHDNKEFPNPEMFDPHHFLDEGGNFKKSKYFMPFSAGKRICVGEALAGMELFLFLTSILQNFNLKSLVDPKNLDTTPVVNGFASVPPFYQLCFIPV
Summary of the method: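 CYP2C9 deoxyluciferin hydroxylation, 37C, 60 min with NADPH regeneration; 10nM enzyme, 100uM Luciferin-H (KM). Glo detection reagent stopped reaction; luminescence normalized to sulphaphenazole (57uM) full inhibition.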

[13] = biological target: Cytochrome P450 2C19 (Homo sapiens) (UniProt P33261); assay: qHTS Assay for Inhibitors and Substrates of Cytochrome P450 2C19 (AID 899; active = well fitted curve in the direction sought with a large enough effect; an effect the other way counts as inactive or inconclusive; note: nearly all actives have a fitted effect of over 60% in size)
Chain of Cytochrome P450 2C19 (Homo sapiens) (P33261 whole entry, looked up): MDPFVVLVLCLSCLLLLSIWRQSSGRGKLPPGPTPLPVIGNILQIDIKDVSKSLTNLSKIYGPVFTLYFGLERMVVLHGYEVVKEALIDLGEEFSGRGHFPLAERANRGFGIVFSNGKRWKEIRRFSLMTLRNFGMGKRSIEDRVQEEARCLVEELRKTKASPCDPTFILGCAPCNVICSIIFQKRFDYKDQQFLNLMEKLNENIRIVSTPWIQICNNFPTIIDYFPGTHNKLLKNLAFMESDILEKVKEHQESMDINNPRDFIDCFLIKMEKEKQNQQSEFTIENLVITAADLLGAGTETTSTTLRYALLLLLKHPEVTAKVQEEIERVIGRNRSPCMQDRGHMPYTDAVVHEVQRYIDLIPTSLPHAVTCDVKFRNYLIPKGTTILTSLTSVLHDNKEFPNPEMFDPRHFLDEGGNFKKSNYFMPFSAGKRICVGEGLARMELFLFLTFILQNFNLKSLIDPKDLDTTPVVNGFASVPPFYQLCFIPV
Summary of the method: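 In 50mM KPO4, the reaction held 5nM enzyme and KM-level (10uM) Luciferin-H EGE; it ran 60 min at 37C after NADPH regeneration and a 10 min compound preincubation. Luminescence values were scaled to 57uM ketoconazole as complete inhibition.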

[14] = Validation screen for inhibitors of Lassa infection (AID 463096)
[15] = Confirmatory qHTS for VERO E6 Cytotoxicity Assay: Counterscreen for SARS-CoV-2 CPE Assay (AID 1508605); note: nearly all actives have a fitted effect of over 60% in size
[16] = Confirmatory qHTS for activators (rescue) of SARS-CoV-2 Cytopathic Effect (CPE) (AID 1508606); note: potency is the fitted concentration of half-maximal effect; nearly all actives have a fitted effect of over 70% in size
[17] = Confirmatory qHTS to identify inhibitors of SARS-CoV-2 cell entry (AID 1645844); note: potency is the fitted concentration of half-maximal effect; nearly all actives have a fitted effect of over 45% in size
Summary of the method: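 Using stable human ACE2 Expi293F cells, compounds preincubated 1 hr before spike pseudoparticle infection; luciferase signal after 48 hr at 37C, 5% CO2, normalised to spike PP and no-fusion-protein PP wells.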

[18] = VSVG counterscreen qHTS to identify inhibitors of SARS-CoV-2 cell entry (AID 1645847); note: nearly all actives have a fitted effect of over 65% in size
Summary of the method: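 Luminescence from a luciferase reporter, normalised to bald particle and VSV-G pseudotyped particle wells, is the read-out. Cells are HEK293 expressing human ACE2, exposed to compound 1 h before a 48 h particle infection at 37 °C.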

O=S(=O)(O)c1ccccc1
activation [1]: 0.473% (inactive) | outcome [2]: inactive | Potency [3]: inactive | Potency [4]: inactive | Potency [5]: inactive | Potency [6]: inactive | activity change, negative = inhibition [7]: -15.3%

C[C@H]1CC[C@@H]2[C@@H](C)[C@H]3[C@H](C[C@H]4[C@@H]5CC=C6C[C@@H](O[C@@H]7O[C@H](CO)[C@H](O)[C@H](O[C@@H]8O[C@H](CO)[C@@H](O)[C@H](O)[C@H]8O)[C@H]7O[C@@H]7O[C@@H](C)[C@H](O)[C@@H](O)[C@H]7O)CC[C@]6(C)[C@H]5CC[C@]34C)N2C1
Potency [3]: inactive | Potency [4]: inactive | Potency [7]: 20 µM (active)

CC[C@@H]1/C=C(\C)C[C@H](C)C[C@H](OC)[C@H]2O[C@@](O)(C(=O)C(=O)N3CCCC[C@H]3C(=O)O[C@H](/C(C)=C/[C@@H]3CC[C@H](Cl)[C@H](OC)C3)[C@H](C)[C@@H](O)CC1=O)[C@H](C)C[C@@H]2OC
Potency [3]: inactive | Potency [5]: inactive

CC(C)n1c(/C=C/[C@H](O)C[C@H](O)CC(=O)O)c(-c2ccc(F)cc2)c2ccccc21
Potency [8]: 11.4 µM (active) | Potency [9]: 14.1 µM (active) | Potency [3]: inactive | Potency [4]: inactive | Potency [5]: 8.91 µM (active) | Potency [6]: inactive

C[N+]1(CC2CC2)CC[C@]23c4c5ccc(O)c4O[C@H]2C(=O)CC[C@@]3(O)[C@H]1C5 (stereo not given in full)
Potency [3]: inactive | Potency [4]: inactive | Potency [5]: inactive | Potency [6]: inactive | Potency [10]: inactive | Potency [11]: inactive

COc1cc(/C=C\C(=O)N2CCN(CC(=O)N3CCCC3)CC2)cc(OC)c1OC
Potency [3]: inactive | Potency [4]: inactive | Potency [5]: inactive | Potency [7]: inactive

Cc1c(O)c(=O)ccn1C
activity change, negative = inhibition [12]: 39.1% [at 11.4 µM] (inactive) | activity, negative = inhibition [13]: 86.4% [at 11.4 µM] (inactive) | Potency [3]: inactive | Potency [4]: inactive | Potency [5]: inactive | Potency [6]: inactive | activity change, negative = inhibition [7]: -14.9% [at 114 µM]

C=C1/C(=C/C=C2\CCC[C@]3(C)[C@@H]([C@H](C)CC[C@@H](O)C(C)C)CC[C@@H]23)C[C@@H](O)C[C@@H]1O
Potency [3]: inactive | Potency [5]: inactive

c1ccc2ccccc2c1
activation [1]: 2.2% (inactive) and 1.82% (inactive) | Potency [3]: inactive | Potency [4]: inactive | Potency [5]: inactive | Potency [6]: inactive | Potency [7]: inactive

FCOC(C(F)(F)F)C(F)(F)F
Potency [3]: inactive | Potency [4]: inactive | Potency [5]: inactive | activity change, negative = inhibition [7]: -16%

CC[N+](C)(C)Cc1ccccc1Br
Potency [14]: inactive | Potency [3]: inactive | Potency [4]: inactive | Potency [6]: inactive

CCOc1nc2cccc(C(=O)O)c2n1Cc1ccc(-c2ccccc2-c2noc(=O)[nH]2)cc1
Potency [3]: inactive | Potency [4]: inactive | Potency [5]: inactive | activity change, negative = inhibition [7]: -24.5%

CN1CCC2=C(C1)C(c1ccccc1)c1ccccc12 (stereo not given)
Potency [3]: inactive | Potency [4]: inactive | Potency [5]: inactive | Potency [6]: inactive | Potency [10]: inactive | Potency [11]: inactive

CC[C@@H](C)[C@H]1O[C@]2(CC[C@@H]1C)C[C@@H]1C[C@@H](C/C=C(\C)[C@@H](O[C@H]3C[C@H](OC)[C@@H](O[C@H]4C[C@H](OC)[C@@H](O)[C@H](C)O4)[C@H](C)O3)[C@@H](C)/C=C/C=C3\CO[C@@H]4[C@H](O)C(C)=C[C@@H](C(=O)O1)[C@]34O)O2
Potency [3]: inactive | Potency [5]: inactive

Cc1cc(C2=NOC(c3cc(Cl)cc(Cl)c3)(C(F)(F)F)C2)ccc1C(=O)NCC(=O)NCC(F)(F)F (stereo not given)
Potency [3]: inactive | Potency [4]: inactive | Potency [5]: inactive | Potency [6]: inactive | Potency [10]: inactive

CCCCCCCCCC(=O)NO
Potency [3]: inactive | Potency [5]: inactive

CN(C)CCC=C1c2ccccc2C(C)(C)c2ccccc21
Potency [3]: inactive | Potency [5]: inactive | Potency [15]: inactive | Potency [16]: 10 µM (active) | Potency [6]: inactive

CCCCCCCC(=O)N[C@H](CN1CCCC1)[C@H](O)c1ccc2c(c1)OCCO2
Potency [3]: inactive | Potency [5]: inactive | Potency [6]: inactive

CCCN1C[C@H](C)[C@@H](O)[C@](C)(O)[C@@H](CC)OC(=O)[C@H](C)[C@@H](O[C@H]2C[C@@](C)(OC)[C@@H](O)[C@H](C)O2)C(C)[C@@H](O[C@@H]2O[C@H](C)C[C@H](N(C)C)[C@H]2O)[C@](C)(O)C[C@H]1C (stereo not given in full)
Potency [3]: inactive | Potency [5]: inactive | Potency [17]: 21.5 µM (active) | Potency [6]: inactive | Potency [7]: 11.2 µM (active) | Potency [18]: inactive

CCN1CCC(=C2c3ccccc3CCc3ccccc32)C1C (stereo not given)
Potency [3]: inactive | Potency [5]: inactive | Potency [6]: inactive

COC(=O)C1=C(C#N)NC(C)=C(C(=O)OC(C)C)C1c1cccc([N+](=O)[O-])c1 (stereo not given)
Potency [3]: inactive | Potency [5]: inactive | Potency [6]: inactive
